Bioassay records: PubChem BioAssay, National Center for Advancing Translational Sciences (NCATS)
Hits are enriched below; roughly 3.7% of the tested compounds scored in any of these assays.
TGFb SMAD3 inh: qHTS for Inhibitors of TGF-b; HepG2 CAGA-GFP TGF-b/SMAD3 reporter, GFP fluorescence, 18 h; TGF-beta stimulated, 500 pg/mL final; Potency, µM (titrated, usually from 46.1 µM), inactives show top-dose activity, negative = inhibition, hits mostly inhibitors; AID 588855, 2011; 410,000 tested, 1.2% active; note: % is set by controls: 0 for no effect and ±100 for the full control effect; nearly all actives have a fitted effect of over 65% in size
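HEPG2 CAGA-GFP, 1000 cells/well; 2 h settle, 37 C; cpd via pin tool; TGF-b 500 pg/mL final; 18 h, 37 C; GFP imaging ex488/em500-530; %Activity normalised to -TGF-b and +DMSO controls; CRC fit, curve class.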
S2 tox: Viability Counterscreen for Primary qHTS for Inhibitors of ATXN expression | S2 cells (HEK-293 line with an ATXN2-luciferase reporter) viability, CellTiter-Fluor protease fluorescence, 24 h | Potency, µM (highest dose often 56.7 µM), hits mostly cytotoxic | 400,000 tested, 0.49% active | AID 651635, 2014; note: nearly all actives have a fitted effect of over 40% in size
GLP-1R agonist: qHTS of GLP-1 Receptor Agonists. Glucagon-like peptide 1 receptor (Homo sapiens), P43220. HEK293 GLP-1R CRE-luciferase, luminescence, 4-6 h; cells express a hypersensitive GLP-1R form. Potency, µM (series often up to 45.6 µM), without a hit: top-dose activation, most hits filed as activators. 380,000 tested, 0.007% active. AID 624172, 2012; note: % of control where 0% means no effect
Target sequence (P43220 whole entry, looked up): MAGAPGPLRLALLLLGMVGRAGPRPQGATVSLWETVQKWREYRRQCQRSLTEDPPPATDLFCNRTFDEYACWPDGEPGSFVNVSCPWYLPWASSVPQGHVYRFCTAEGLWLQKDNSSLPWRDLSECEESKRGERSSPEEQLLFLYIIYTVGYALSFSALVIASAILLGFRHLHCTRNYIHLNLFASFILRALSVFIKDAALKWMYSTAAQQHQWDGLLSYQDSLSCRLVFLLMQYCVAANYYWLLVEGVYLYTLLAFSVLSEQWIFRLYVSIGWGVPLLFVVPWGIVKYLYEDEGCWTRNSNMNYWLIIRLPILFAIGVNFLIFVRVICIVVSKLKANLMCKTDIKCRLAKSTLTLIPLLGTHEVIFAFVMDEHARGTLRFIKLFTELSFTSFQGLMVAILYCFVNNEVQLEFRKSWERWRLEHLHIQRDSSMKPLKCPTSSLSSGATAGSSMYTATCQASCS
ATXN2 expr inh: Primary qHTS for Inhibitors of ATXN expression | Potency, µM (doses to about 57 µM), for inactives: at the top dose activity change, negative = inhibition, hits mostly inhibitors | 360,000 tested, 0.72% active | HEK-293 ATXN2-luciferase reporter, luminescence, 24 h; note: % is set by controls: 0 for no effect and ±100 for the full control effect; nearly all actives have a fitted effect of over 55% in size
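ATXN2-luciferase reporter cells (luciferase flanked by upstream and downstream ATXN2 gene portions) were treated 24 h at 37 °C with compounds at up to 57 uM. SteadyGlo luminescence gave expression; GF-AFC fluorescence gave viability.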
HepG2 viability: qHTS for Inhibitors of TGF-b: Cytotox Counterscreen; HepG2 CAGA-GFP viability, ATP luminescence, 18 h; Potency, µM (top dose mostly 46.1 µM), inactives show at the top dose activity change, negative = cytotoxicity, hits mostly cytotoxic; 410,000 tested, 0.76% active
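CellTiter-Glo luminescence gave cytotoxicity after 18 hours at 37 degrees C. The cells were HepG2 CAGA-GFP in 1% FBS DMEM, stimulated with 500 pg/mL TGF-beta after compound addition. %Activity was normalised to no-cell wells (complete cell-killing) and DMSO (no toxicity), and curves were fitted and classified.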
GLP-1R inv ag: qHTS of GLP-1 Receptor Inverse Agonists (Inhibition Mode). Glucagon-like peptide 1 receptor (Homo sapiens), P43220. 410,000 tested, 1.6% active. Potency, µM (series often up to 38.3 µM), for the others: at the top dose activity change, negative = inhibition, actives largely listed as inhibitors. HEK293 GLP-1R CRE-luciferase, luminescence, 24 h; GLP-1R form is constitutively active; note: % is set by controls: 0 for no effect and ±100 for the full control effect; nearly all actives have a fitted effect of over 55% in size
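Cells are plated, allowed 12 hours at 37 deg C, then treated with compounds for 24 hr before luciferase detection reagent is added and luminescence is read after 12 min at room temperature. The HEK293 line carries constitutively active GLP-1R with a cAMP-responsive reporter.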
* = called active by the depositor; i = inactive; u = inconclusive; x = no result given; [ ] = another dose, or the depositor's remark. Calls come from the whole dose curve; as a rule, active = well fitted curve in the direction sought with a large enough effect; inconclusive = small, poorly fitted or top-dose-only effect, or another doubt; inactive = no such curve, though single readings can be large; an effect the other way counts as inactive or inconclusive. Potency is the fitted concentration of half-maximal effect.

SMILES	TGFb SMAD3 inh	S2 tox	GLP-1R agonist	ATXN2 expr inh	HepG2 viability	GLP-1R inv ag
CCOc1ccccc1CNC(=O)CCc1cn(C)c2ccccc12	0%	i	9%	-15%	1%	7.1µM*
Cc1ccc(-n2cc(CN3CCC(CO)(Cc4cccc(C(F)(F)F)c4)CC3)cn2)cc1	u	i	-4%	-34%[11.3 µM]	11µM*	u
O=C1C2C3C=CC(CO)(O3)C2C(=O)N1c1ccccc1-c1ccccc1 (stereo not given)	13µM*	u	-3%	u	13µM*	-30%
Cc1[nH]c2ccc(C(=O)N3CCN(c4cccc(Cl)c4)CC3)cc2c1C	u	i	0%	9%	-22%	u
OCCNCc1cc(Br)ccc1OCc1ccc(Cl)cc1	u	i	-4%	-11%	-51%	u
O=C(NNc1ccc(F)cc1)c1c(F)cccc1Cl	-14%	i	0%	11%	1%	1.1µM*
CCOc1ccc(N(Cc2ccccc2)C(=O)c2nc(SC)ncc2Cl)cc1	u	i	x	u	-30%	u
Cc1ccc(C(C)C)c(OCC(=O)Nc2ccc3c(c2)nc(CN2CCCC2)n3C)c1	-4%	i	11%	-5%	-22%	10µM*
CCc1cc(OCCN(C)C)ccc1Cl	-3%	i	-1%	-29%	1%	-4%
COc1cc(-c2nc3nc(C)cc(C)n3c2Nc2ccc(Cl)cc2)ccc1O	13µM*	x	x	x	-40%	-22%
Cc1ccc(-c2nn(-c3ccccn3)c(=O)c3ccccc23)cc1C	-4%	i	11%	-12%	-26%	10µM*
Cc1ccc(NC(=O)C(OC(=O)c2ccccc2Cl)c2ccccc2)cc1Cl (stereo not given)	0%	u	-4%	0%	-5%	u
COc1ccc(/C=C/C(=O)Nc2ccc(C)c(S(=O)(=O)N3CCOCC3)c2)cc1	-14%	u	-5%	22µM*	-11%	u
COc1ccccc1C(=O)Nc1cc(Cl)ccc1O	-5%	i	-16%	-3%	-59%	1%
Cn1nc(-c2ccccc2)cc1NC(=O)Nc1ccccc1F	-26%	i	7%	24%	-12%	u
FC(F)(F)c1ccc(Nc2nc3ccc(Oc4ccnc(-c5ncc(C(F)(F)F)[nH]5)c4)cc3[nH]2)cc1	x	x	x	-12%	x	x
O=C(NCc1ccc(Cl)cc1)NC1COc2ccccc2C1 (stereo not given)	31%	x	x	x	-7%	-19%
COC(=O)CSc1cccc2c1C(=O)CC2c1ccccc1 (stereo not given)	2%	i	9%	x	3%	-4%
Cc1cccc(OCC(=O)N(Cc2ccc(N(C)C)cc2)Cc2ccco2)c1C	x	x	x	x	-40%	10µM*
CCOc1ccc2nc(NC3=NC(c4ccc(OC)cc4)CC(=O)N3)nc(C)c2c1 (stereo not given)	u	8.9µM*	21%	8.9µM*	-101%	89%
O=C(Nc1nc(-c2cccs2)cs1)c1ccco1	-22%	i	2%	x	-41%	-4%
CC(C)CC(=O)Nc1nc2ccc(S(C)(=O)=O)cc2s1	-15%	i	3%	11%	11µM*	-6%
O=C(NCc1ccccc1Cl)c1ccc(CS(=O)(=O)c2ccc(Br)cc2)o1	u	i	x	-26%	-22%	10µM*
Cc1ccc(NC(=O)Cn2cc(S(=O)(=O)N3CCN(c4ccccc4F)CC3)c3ccccc3c2=O)cc1F	-13%	i	0%	-2%	-4%	-29%
COC1[C@@H](O[C@@H]2O[C@H](C)[C@@H](O[C@H]3C[C@@](C)(O)[C@H](OC(=O)CC(C)C)[C@H](C)O3)[C@H](N(C)C)[C@H]2O)[C@@H](CC=O)C[C@@H](C)[C@@H](O)/C=C/C=C/C[C@@H](C)OC(=O)C[C@H]1OC(C)=O (stereo not given in full)	x	i	x	x	x	x
